Bioassay records as filed in PubChem BioAssay.
HCV inh = qHTS Assay for Inhibitors of Hepatitis C Virus (HCV); Huh7.5.1 HCVcc-Cre infection, luciferase reporter, 44 h; 340,000 compounds, 3.4% hits; Potency, µM (doses to about 41.8 µM), most hits filed as inhibitors
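1,000 cells/well; 4 h culture; + compound; + HCVcc-Cre (~0.5 moi); 44 h; luciferase substrate, RT 15 min; read 15 sec.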
Marburg entry inh = qHTS for inhibitors of binding or entry into cells for Marburg Virus. Marburg virus pseudotyped entry inhibition, cell reporter. Potency, µM (top dose mostly 37.8 µM), actives largely listed as inhibitors. 300,000 compounds, 1.8% hits. AID 540276, 2011; calls by dose curve; tested in HEK293 cells
LASV entry inh = qHTS for Inhibitors of binding or entry into cells for Lassa Virus | Potency, µM (top dose mostly 37.9 µM), most hits filed as inhibitors | 300,000 compounds, 1.2% hits | Lassa virus pseudotype entry inhibition, cell reporter; calls by dose curve; tested in HEK293 cells; further: nearly all actives have a fitted effect of over 50% in size
Giardia FBPA inh = qHTS Assay for Inhibitors of Fructose-1,6-bisphosphate Aldolase from Giardia Lamblia; purified Giardia FBPA; 290,000 compounds, 0.71% hits; A8B2U2; Potency, µM (doses to about 59.6 µM), actives largely listed as inhibitors; further: nearly all actives have a fitted effect of over 55% in size
Target sequence (A8B2U2 whole entry, looked up): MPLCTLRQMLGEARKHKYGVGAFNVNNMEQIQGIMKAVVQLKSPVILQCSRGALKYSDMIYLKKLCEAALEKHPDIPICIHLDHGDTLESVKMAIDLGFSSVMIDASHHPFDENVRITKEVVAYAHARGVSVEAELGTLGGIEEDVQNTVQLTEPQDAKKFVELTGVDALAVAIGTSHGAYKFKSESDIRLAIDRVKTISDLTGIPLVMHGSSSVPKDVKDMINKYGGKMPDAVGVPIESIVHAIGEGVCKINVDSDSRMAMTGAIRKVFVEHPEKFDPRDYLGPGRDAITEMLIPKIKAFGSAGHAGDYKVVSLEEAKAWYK
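40 nM FBPA preincubated 10 min at RT with compound (up to 57.5 uM final), then substrate plus GAPDH/TPI/NAD/arsenate coupling and diaphorase/resazurin added. Fluorescence read after 20 min at RT, 525/598 nm.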
HCMV antiviral = qHTS Assay for inhibitors of the human cytomegalovirus (HCMV) | HFF cells, HCMV-luciferase reporter, 72 h; hits give low values | activity change, negative = inhibition, % at 57.5 µM | 410,000 compounds, 4.5% hits; in the data active means activity change below about -60%; inconclusive means no clear call, values can overlap the other calls; inactive means above about -39%
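Inhibition of viral replication was scored as loss of reporter luminescence in HFFs infected with HCMV-luciferase (MOI 1 PFU/cell) for 72 h; compounds tested at 2 doses, normalized to buffer and Salinomycin controls.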
FMDV inh = High Throughput Screening for Foot and Mouth Disease Virus Antivirals | Potency, µM (highest dose often 57.9 µM), usual class: inhibitors | 410,000 compounds, 1.2% hits | FMDV antiviral cell-based qHTS; calls by dose curve; tested in HEK293T cells; further: read-out not given here; nearly all actives have a fitted effect of over 45% in size
A number is an active result; n = inactive; u = inconclusive; x = not tested or not shown; ! = not active in a repeat; [ ] = another dose, or the depositor's remark. An excerpt weighted towards active compounds, which were near 8.3% of everything screened. Unless noted, the call rests on the fitted dose curve; in most records, active means well fitted curve in the direction sought with a large enough effect; inconclusive means small, poorly fitted or top-dose-only effect, or another doubt; inactive means no such curve, though single readings can be large; an effect the other way counts as inactive or inconclusive.

SMILES	HCV inh	Marburg entry inh	LASV entry inh	Giardia FBPA inh	HCMV antiviral	FMDV inh
CCn1c(CSc2nnc(C)n2-c2ccccc2)nc2cc(S(=O)(=O)N(C)C)ccc21	n	n	n	n	n	n
CCOc1ccc(NC(=O)N2CC3CCCN3c3ccccc32)cc1 (centres undefined)	x	x	n	x	n	n
O=C(COC(=O)c1ccc(O)cc1O)N=c1sccn1Cc1ccccc1Cl	7.94µM	u	u	x	n	u
COc1ccc(C2CC(c3cccc(C(F)(F)F)c3)=NN2c2ccc(S(N)(=O)=O)cc2)cc1 (centres undefined)	u	x	x	x	-101.0	n
CCN1C(=O)[C@H]2[C@H]3[C@H](O)[C@H](O)C/C(=N/OC[C@@H]4O[C@H](c5ccccc5)C=C[C@@H]4Oc4ccc(OC)cc4)[C@@H]3CC[C@@H]2C1=O	x	n	x	n[12.9 µM]	x	x
CCOC(=O)c1c(NC(=O)c2cc(CC)on2)sc(C)c1C	x	u	n	x	n	n
Oc1ccc(C[C@H]2CN([C@@H](Cc3ccccc3)CN3CCCC3CN3C(=S)NC[C@@H]3Cc3ccccc3)C(=S)N2CC2CCCCC2)cc1 (some centres undefined)	x	x	x	x	u	n
Oc1ccc(C[C@H]2CN([C@@H](Cc3cccc(O)c3)CN3CCC[C@@H]3CN3C(=S)NC[C@@H]3Cc3ccccc3)C(=S)N2CC2CCCCC2)cc1	x	x	x	x	-72	u
COC(=O)C1=C(C)N(CCC(C)O)C(=O)N(C(C)=O)C1c1ccccc1 (centres undefined)	x	n	u	x	x	x
O=C1C(Cl)=C(NCCCN2CCOCC2)C(=O)c2ccccc21	10µM	u	u	x	n	n
O=C1C(c2ccc(F)cc2)N(CCc2ccc(Cl)cc2)C(=O)CN1C1CCCCCC1 (centres undefined)	x	x	n	x	-81.9	n
Cc1ccc(NS(=O)(=O)c2ccc(-c3cc(C)no3)cc2)c(Br)c1	x	x	u	x	n	n
COc1ccc(C2C(C(=O)Nc3cc(OC)c(OC)c(OC)c3)c3ccccc3C(=O)N2C)cc1 (centres undefined)	n	u	u	n	-65.9	n
COc1cccc(-c2cn3nc4c(nc3n2)CCCC4)c1	n	u	u	u	x	n
Cc1ccc(-c2ccc(/C=C3\C(=O)ON=C3c3ccccc3)o2)c([N+](=O)[O-])c1	u	u	n	n	-94	n
CC(C)(C)c1ccc(OCCCNCc2ccccc2)cc1	11µM	u	u	n	n	n
COc1cc(OC)cc(-c2nc3nc(C)c(CCC(=O)Nc4cc(C)cc(C)c4)c(C)n3n2)c1	x	n	n	x	n	n
Cc1onc(-c2c(F)cccc2Cl)c1C(=O)OCC(=O)Nc1cccc(S(=O)(=O)N(C)C)c1	u	16µM	u	x	-70	u
C=C(C)C(=O)OCCOCC	x	x	x	n	x	x
Cc1cc(C)cc(-n2c(C)cc(/C=N/NC(=O)c3ccncc3)c2C)c1	n	n	n	n	n	n
CCN1CCCC1CNC(=O)c1cnn(-c2nccc(-c3cc4ccccc4o3)n2)c1C1CC1 (centres undefined)	x	x	x	x	x	n
COc1cccc(C2c3[nH]c4ccccc4c3C[C@H]3C(=O)N(c4ccccc4C(=O)N4CCC[C@H]4C(=O)O)C(=O)N23)c1 (some centres undefined)	2.2µM	x	x	n	n	n
Cc1cccc(OCCNc2cc(N3CCOCC3)ccc2[N+](=O)[O-])c1	10µM	u	n	n	n	n
O=C1CC(c2ccccc2)Cc2[nH]c(=O)c(C(=O)Nc3ccc(OC(F)(F)F)cc3)cc21 (centres undefined)	x	n	n	x	n	n
O=c1c2c3c(sc2n(CCN2CCOCC2)c(=O)n1C1CCCCC1)CCCCC3	x	x	x	x	n	x
SMILES	HCV inh	Marburg entry inh	LASV entry inh	Giardia FBPA inh	HCMV antiviral	FMDV inh
COc1ccc(/C=N/NC(=O)c2ccco2)cc1Cn1nc(C)cc1C	n	n	n	n	n	n
CC(=O)c1c(O)cc(O)c(C(C)=O)c1O	3.55µM	x	x	n	x	u
COc1ccc(C(=O)N2CCc3c([nH]c4ccccc34)C2C(F)(F)F)cc1 (centres undefined)	u	x	x	n	-60.2	n
COC(=O)C(C(=O)OC)C(C(=O)OC)C(C(=O)OC)C(=O)OC	n	u	n	n	-88	n
CCCCCCC(=O)Cc1cc(OC)c(OC)cc1/C=C(/C(C)=O)C(=O)OC	x	n	x	n[12.9 µM]	x	x
C[C@H]1COC(=O)[C@H]2CCCN2C(=O)[C@@H](C)COC(=O)[C@H](Cc2ccccc2)NC1=O	x	x	x	n[12.9 µM]	x	x
C/C(=N\NC(=S)NC(C)C)c1ccc(Cl)s1	6.31µM	n	n	n	n	n
COC(=O)C1=C(C(=O)OC)[C@@H]2N(Cc3ccccc3)c3ccccc3[C@@]23C[C@@H](C(=O)OC)N(C(=O)c2ccco2)C3=N1	x	x	x	n[12.9 µM]	x	x
Fc1ccc2[nH]c3c(N4CCc5ccccc5C4)ncnc3c2c1	5µM	u	u	n	n	u
CCOC(=O)c1ccc(NC(=O)CCn2c(=O)c3cccn3c3cccnc32)cc1	x	x	n	x	n	n
Cc1ccc(NC(=O)CNc2cccc(S(=O)(=O)N3CCCCC3)c2)cc1F	u	u	n	x	n	u
COc1ccccc1C1CN(CC(=O)N2CCC(C(O)c3ccccn3)CC2)Cc2ccccc2O1 (centres undefined)	x	x	x	x	x	n
COc1ccc(C2c3[nH]c4ccccc4c3CCN2C(=O)CCC2CCCC2)cc1 (centres undefined)	x	x	u	x	-82.5	n
O=C1Nc2c(Cl)cc(Cl)cc2C12Nc1ccccc1S2 (centres undefined)	x	x	x	x	n	x
N#CC(C#N)=Cc1ccc(O)c(O)c1	n	n	u	14µM!	n	n
CCOc1ncccc1C(=O)NCCc1ccc(S(N)(=O)=O)cc1	n	n	n	n	-67	n
Cc1ccc2nc(NC(=O)CCCC(=O)O)sc2c1	n	x	x	n	u	7.94µM
C[C@H](C(=O)O)c1ccc2cc(O)ccc2c1	x	x	x	n	x	x
O=C1C(=O)c2ccccc2C(O)=C1c1cccc([N+](=O)[O-])c1	n	5.6µM	3.5µM	u	-66	40µM
CCCCn1nc(C(=O)N(C)C2CCCCC2)c2ccccc2c1=O	n	x	x	x	-106	n
O=C(OC1Cc2c(O)cc(O)cc2OC1c1cc(O)c(O)c(O)c1)c1cc(O)c(O)c(O)c1 (centres undefined)	x	x	x	u	x	n
CCC(C)(C)n1nnnc1C(c1ccncc1)N1CCN(c2cccc(OC)c2)CC1 (centres undefined)	n	u	n	n	n	n
COc1ccc(OC)c2sc(N3CCCCC3)nc12	13µM	n	n	n	n	n
